According to PubChem BioAssay AID1851 (National Center for Advancing Translational Sciences (NCATS), 2009):
Values joined by “and” are separate entries in the source; they are usually repeats but may differ in a detail not shown here. Identical values can stand only once. Hit rate of the full screen: of about 16,000 compounds, about 2,600 (16%) were called active. Roughly 20% stayed inconclusive and do not appear here. Calls follow the shape of the dose curve; as a rule, active = well fitted curve in the direction sought with a large enough effect; inconclusive = small, poorly fitted or top-dose-only effect, or effect the other way; inactive = no such curve, though single readings can be large or run the other way. Only a sample is shown. Some compounds were tested as several samples or in several runs, with calls that do not always agree.

Target: Cytochrome P450 2D6 (Homo sapiens) (UniProt P10635)
Sequence (P10635 whole entry, looked up): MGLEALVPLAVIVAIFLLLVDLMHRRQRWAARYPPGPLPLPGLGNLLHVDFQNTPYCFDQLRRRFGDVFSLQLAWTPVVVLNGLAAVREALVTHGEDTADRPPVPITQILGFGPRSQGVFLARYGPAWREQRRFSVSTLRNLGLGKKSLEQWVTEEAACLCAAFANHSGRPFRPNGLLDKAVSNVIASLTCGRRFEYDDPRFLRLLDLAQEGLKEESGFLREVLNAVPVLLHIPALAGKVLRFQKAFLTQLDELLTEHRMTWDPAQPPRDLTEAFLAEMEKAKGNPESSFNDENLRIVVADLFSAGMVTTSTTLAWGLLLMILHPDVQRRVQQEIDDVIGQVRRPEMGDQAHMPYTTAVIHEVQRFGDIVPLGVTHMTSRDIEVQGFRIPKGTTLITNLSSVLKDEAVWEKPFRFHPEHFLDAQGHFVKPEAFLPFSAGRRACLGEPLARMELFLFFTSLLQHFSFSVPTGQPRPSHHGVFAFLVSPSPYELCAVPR
Test: Cytochrome panel assay with activity outcomes
Conditions: recombinant CYP, pro-luciferin dealkylation, luminescence, p450-cyp2d6; series mostly up to 57.1 µM
% is scaled to controls: 0 for no effect and ±100 for the full control effect.

Row | Structure (SMILES) | AC50 | activity, negative = inhibition
1 | COC(=O)C1(Cc2ccccc2)C=C2C(=C(C(C)C)C(=O)C2C)CN1 (stereo unspecified) | 12.6 µM (active) | 
2 | C[C@@]12CC(=O)[C@@H]3[C@@H](CCC4=CC(=O)CC[C@]43C)[C@@H]1CC=C2CC(=O)O |  | 17.8% [at 11.4 µM] (inactive)
3 | O=C(O)CN(CCN(CC(=O)O)CC(=O)O)CCN(CC(=O)O)CC(=O)O | inactive | 
4 | CCN1CCCC1Cn1cnc2c([nH]c3ccc(C)cc32)c1=O (stereo unspecified) | 4.47 µM (active) | 
5 | Cn1cccc1C(=O)N1CCC2(CC1)CCN(C(c1ccccc1)c1ccccc1)CC2 | inactive | 
6 | COC(=O)C/C=C\[C@@H](C)[C@@H](/C=N\O[C@@H](C)c1cn([C@H](CO)Cc2ccccc2)nn1)OC |  | 15.1% [at 11.4 µM] (inactive) and 6.44% [at 11.4 µM] (inactive)
7 | Cc1cc(C)c(C(N)=O)c(SCC(=O)c2ccc(Cl)cc2)n1 | inactive | 
8 | C[C@H](NCCC(c1ccccc1)c1ccccc1)c1ccccc1 | 0.158 µM (active) | 
9 | C=CC[C@@H]1C=C[C@@H](O/N=C\C[C@@H]2C=C[C@H](OC(C)=O)[C@H](COC(C)=O)O2)[C@@H](CO)O1 |  | -12% [at 11.4 µM] (inactive)
10 | CC(=O)CCCCn1c(=O)c2c(ncn2C)n(C)c1=O | inactive | 
11 | CCOc1ccc(CSC(CC(=O)O)C(=O)O)cc1 (stereo unspecified) | inactive | 
12 | CC(=O)N/N=C/c1cc([N+](=O)[O-])ccc1OCCOc1ccccc1 | 0.0562 µM (active) | 
13 | CCOC(=O)/C(C#N)=C\N(C)C | inactive | 
14 | O=C1CCCC=C1[C@@H](O)C1CCCCC1 |  | 11.1% [at 11.4 µM] (inactive)
15 | COc1ccc2cc3[n+](cc2c1OC)CCc1cc2c(cc1-3)OCO2 | 2.51 µM (active) | 
16 | COC(=O)c1cc2c(ccn2-c2ccc(F)cc2)n1CC(C)C | inactive | 
17 | C[C@H](NC(=O)/C(C#N)=C/c1ccc(O)c(O)c1)c1ccccc1 | inactive | 
18 | CC(=O)N[C@H](c1ccccc1)[C@@]1(C)C[C@@H]1[C@@H](C)C(=O)Nc1ccc2ccccc2c1 | 2 µM (active) | 
19 | CCOc1cc(/C=C2\N=C(C)OC2=O)cc(Br)c1OCC(=O)OC | inactive | 
20 | COc1ccccc1C(c1nnnn1C(C)(C)C)N1CCN(Cc2ccncc2)CC1 (stereo unspecified) | 2.82 µM (active) | 
21 | COc1ccc(F)cc1S(=O)(=O)NC(Cc1ccccc1)C(N)=O (stereo unspecified) | inactive | 
22 | CCCC[C@@H]1C[C@H]1C(NC(=O)c1cccs1)c1ccc(-c2ccccc2)cc1 (stereo partly specified) | inactive | 
23 | COc1cc2c(cc1OC)-c1cc(NCc3ccccn3)nc(=O)n1CC2 | inactive | 
24 | C[C@@H](COc1ccccc1)N(CCCl)Cc1ccccc1 | 0.158 µM (active) | 

Row | Structure (SMILES) | AC50 | activity, negative = inhibition
25 | CN(C)c1ncc2nc(-c3ccccc3)c(=O)n(CCc3ccccc3)c2n1 | inactive | 
26 | O=[N+]([O-])c1ccc(/C=N/Nc2cc(Cl)nc(-c3ccccc3)n2)cc1 | inactive | 
27 | COc1ccc(CNc2nc(-c3c(C)noc3C)nc3ccccc23)c(OC)c1 | inactive | 
28 | CC(C)(C)[C@@]1(O)CCN2C[C@@H]3c4ccccc4CCc4cccc(c43)[C@@H]2C1 | 79.4 nM (active) and 501 nM (active) | 
29 | OCCNc1nc(NCCC2=CCCCC2)nc(N2CCOCC2)n1 | 7.08 µM (active) | 
30 | O=C(Nc1ccccc1)N1CC[C@@]2(CCCN(C(=O)c3cnccn3)C2)C1 | inactive | 
31 | C[C@@H](N)C(=O)O | inactive | 
32 | CCOc1ccc(C(=O)Nc2cccc(-c3cc4ccccc4oc3=O)c2)cc1[N+](=O)[O-] | inactive | 
33 | O=C(c1cc(C(F)(F)F)cc(C(F)(F)F)c1)N1CCC[C@@]2(CCN(Cc3ccccc3)C2)C1 | 10 µM (active) | 
34 | Cc1noc(N)c1C(=O)Nc1ccc(F)cc1 | inactive | 
35 | CC(=O)OC[C@@H]1O[C@H](C/C=N\O[C@@H](C)c2cc(-c3c(C)cc(C)cc3C)no2)C=C[C@@H]1OC(C)=O |  | -0.786% [at 11.4 µM] (inactive)
36 | COc1ccc(CNc2nc3nc4c(c(=O)n3[nH]2)CCC4)cc1 | inactive | 
37 | CCOC(=O)c1nn(-c2ccccc2)c(-c2ccccc2)c1C(=O)c1ccccc1 | inactive | 
38 | Cn1c[n+](C)cc1/C=N/O | inactive | 
39 | N#CC1(Nc2ccc(-c3ccc(NC4(C#N)CCCC4)cc3)cc2)CCCC1 |  | 8.6% [at 11.4 µM] (inactive)
40 | COC(=O)C1=C(CSc2nncn2C)NC(=O)NC1c1ccc(F)cc1 (stereo unspecified) | inactive | 
41 | CCCCn1c(SCC(=O)Nc2nccs2)nc2ccccc2c1=O | inactive | 
42 | NCCNC(=O)c1ccc(Cl)cc1 | inactive | 
43 | COc1ccc(CCNC(=O)c2ccc3c(=O)n(Cc4ccco4)c(=S)[nH]c3c2)cc1OC | inactive | 
44 | CC[C@]1(O)C[C@@H]2CN(CCc3c([nH]c4ccccc34)[C@](C(=O)OC)(c3cc4c(cc3OC)N(C)[C@H]3[C@](O)(C(=O)OC)[C@@H](C(=O)OC)[C@@]5(CC)C=CCN6CC[C@@]43[C@@H]65)C2)C1 | inactive | 
45 | COc1ccccc1COC(=O)Nc1c(C)nn(C)c1Cl | inactive | 
46 | O=C(Cn1nnc(-c2ccccc2)n1)OCc1ccccc1 | inactive | 
47 | O=C(NCC1CCCO1)c1cc(-c2ccc(Cl)cc2Cl)on1 (stereo unspecified) | inactive | 
48 | Cc1cc(C(=O)CC#N)c(C)n1CC(F)(F)F | inactive | 

Row | Structure (SMILES) | AC50 | activity, negative = inhibition
49 | CSc1ncnc2c1ncn2[C@@H]1O[C@@H](CO)[C@H](O)O[C@@H]1O |  | 14.1% [at 11.4 µM] (inactive)
50 | CCOC(=O)C1=C(O)/C(=C\c2ccc(OC)c(OC)c2)N=C1C | inactive | 
51 | CCOC(=O)CCCc1c[nH]c2ccccc12 | 17.8 µM (active) | 
52 | COC(=O)CNC(=O)CCCCC(=O)NCC(=O)OC | inactive | 
53 | c1ccc2c(Nc3ccncc3)nc(-c3ccc4c(c3)OCO4)nc2c1 | 20 µM (active) | 
54 | CC(=O)N(/N=C/c1cccc(C)c1)c1nc(-c2ccc(Br)cc2)cs1 | inactive | 
55 | Cn1cccc1C(=O)N1CCC2(CC1)CN(c1ccccn1)C2 | inactive | 
56 | COc1ccc(OC)c(NC(=O)c2c3c(nc4ccccc24)CCC3)c1 | inactive | 
57 | Cn1cccc1C(=O)N1CCC2(CC1)CN(c1ccncc1)C2 | inactive | 
58 | Cc1ccc(S(=O)(=O)N[C@H](CO)C(=O)O)cc1 |  | 1.97% [at 11.4 µM] (inactive)
59 | CS(=O)(=O)N(CC(=O)Nc1cccc(F)c1)c1cccc([N+](=O)[O-])c1 | 0.631 µM (active) | 
60 | Cc1c(C(=O)NN2CCN(C)CC2)cccc1[N+](=O)[O-] | inactive | 
61 | Nc1ccc(N=Nc2ccc(-c3ccc(O)cc3)cc2)c2ccc(S(=O)(=O)O)cc12 |  | 3.2% [at 11.4 µM] (inactive)
62 | Cc1cnc(CNc2ncncc2-c2ccoc2)cn1 | inactive | 
63 | O=C(CSc1cccc2cccnc12)OCC(=O)c1ccccc1 | inactive | 
64 | CCOC(=O)N1CCN(C(=O)CN(C)S(=O)(=O)c2ccc3c(c2)C(C)(C)C(=O)N3C)CC1 | inactive | 
65 | O=C1C=C(NCC2CCCO2)C2(CCCCC2)O1 (stereo unspecified) | inactive | 
66 | CCOc1cc(CC(=O)N[C@@H](CC(C)C)c2ccccc2N2CCCCC2)ccc1C(=O)O | inactive | 
67 | Cc1cc(C)cc(N(C(=O)Cc2cccs2)C(C(=O)NC2CCCCC2)c2ccccn2)c1 (stereo unspecified) | inactive | 
68 | CCOc1ccc(NC(=O)CCNS(=O)(=O)c2ccc3c(c2)c(=O)n(C)c(=O)n3C)cc1 | inactive | 
69 | Cn1ncc2c(Cl)ncnc21 |  | 12.3% [at 11.4 µM] (inactive)
70 | CC(C)(C)C(=O)N1CCN(c2ccc([N+](=O)[O-])c(NCC3CCCO3)c2)CC1 (stereo unspecified) | inactive | 
71 | O=C(Nc1ccc(S(=O)(=O)N2CCCCC2)cc1)c1ccc(CN2CCc3ccccc3C2)cc1 | 0.251 µM (active) | 
72 | NC(N)=NC(=O)Cc1c(Cl)cccc1Cl | inactive and 126 nM (active) | 

Row | Structure (SMILES) | AC50 | activity, negative = inhibition
73 | Cc1nc2ncnn2c(C)c1CCC(=O)Nc1ccc(S(=O)(=O)N2CCCCCC2)cc1 | inactive | 
74 | COc1ccc(-c2cc(C3CCN(c4ccc(C(C)=O)cc4[N+](=O)[O-])CC3)[nH]n2)cc1 | inactive | 
75 | C/C(=N/NC(=O)c1ccc(C)s1)c1cccc(NC(=O)COc2ccc(Cl)cc2C)c1 | inactive | 
76 | Cc1ccc(-c2cc(-c3nnc(SCC(=O)NC(C)C(C)C)n3N)c3ccccc3n2)cc1 (stereo unspecified) | inactive | 
77 | O=S(=O)(C=C(c1ccccc1)c1ccccc1)c1ccccc1 | inactive | 
78 | CC(=O)OC1CCC(OC(C)=O)c2c1n([O-])c(C)c(C)[n+]2=O (stereo unspecified) | inactive | 
79 | N[C@@H](C(=O)O)c1ccc(P(=O)(O)O)cc1 | 25.1 µM (active) | 
80 | CN1CCN(CC(O)c2ccccc2)CC1 (stereo unspecified) | inactive | 
81 | COc1ccc(Cc2nnc(NC(=O)c3ccc(Cl)c([N+](=O)[O-])c3)s2)cc1 | inactive | 
82 | COc1cccc(Nc2ncc3nc(-c4ccc(F)cc4)c(=O)n(CCC#N)c3n2)c1 | inactive | 
83 | N#CCCn1c(=O)c(-c2cccc(C#N)c2)nc2cnc(N3CCOCC3)nc21 | inactive | 
84 | COc1cccc(CNCCc2c[nH]c3ccccc23)c1OCc1ccccc1F | 0.282 µM (active) | 
85 | CC(=O)/C(=C\c1ccccc1F)C(=O)c1ccccc1 |  | -1.17% [at 11.4 µM] (inactive)
86 | COc1ccccc1/C=C/C(=O)c1c2c(c(C)[nH]c1=O)CCCC2 | inactive | 
87 | CCCN1C(=O)C2(/C(=C(\O)c3ccc4c(c3)OCCO4)C(=O)C(=O)N2CCCOC)c2ccccc21 (stereo unspecified) | inactive | 
88 | COc1ccccc1-c1cc(-n2ccnc2)ncn1 | 12.6 µM (active) | 
89 | Nc1ccccc1CCCC(=O)O |  | -8.09% [at 11.4 µM] (inactive)
90 | O=C(CCCc1ccccc1)N1CCN(c2ccc([N+](=O)[O-])cc2)CC1 | inactive | 
91 | NC(N)=NC(N)=Nc1ccc(S(N)(=O)=O)cc1 |  | 4.99% [at 11.4 µM] (inactive)
92 | CO[C@]1(C2=NCCN2)COc2ccccc2O1 | inactive and 794 nM (active) | 
93 | O=C(CSc1ccc(Cl)cc1)Nc1ccc(N2CCN(c3ccccc3)CC2)c(F)c1 | inactive | 
94 | CCNc1ncc2nc(-c3ccc(F)cc3)c(=O)n(-c3ccccc3)c2n1 | 0.1 µM (active) | 
95 | Cn1cnnc1SCC(=O)n1c2ccccc2c2ccccc21 | inactive | 
96 | COC(=O)c1ccccc1-c1ccc(/C=C2\C(=O)N(c3ccccc3)N=C2c2ccccc2)o1 | inactive | 
